Our source for the Potency and outcome values is PubChem BioAssay (NCATS).

Molecules are shown by their SMILES. Records with an inconclusive call do not appear. Calls of active or inactive are those of the source. Calls follow the shape of the dose curve; as a rule, active = well fitted curve in the direction sought with a large enough effect; inconclusive = small, poorly fitted or top-dose-only effect, or another doubt; inactive = no such curve, though single readings can be large; an effect the other way counts as inactive or inconclusive. Where a SMILES comes first, the peptide text is derived from it. [ ]: non-standard residue; d: D form. pGlu = O=C1CC[C@@H](C(=O)O)N1

A short description of experiment [1]: qHTS to identify inhibitors of the type 1 interferon - major histocompatibility complex class I in skeletal muscle: primary screen against the NCATS Pharmaceutical Collection (AID 1347407).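 Also: luminescence of HiBiT knocked into endogenous HLA-B as interferon-induced MHC class I level.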 Also: potency is read from the fitted curve at half-maximal effect. The essentials:
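Immortalized human myoblasts (C25cl48) with HiBiT knocked into endogenous HLA-B*08:01 were stimulated with 4.0 ng/ml IFN-beta and treated with compounds ([…] top 46 uM) for 24 hrs at 37 C. HiBiT lytic luminescence read.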
In general terms: qHTS replaces the single test concentration by a dilution series.

Experiment [2] addresses Protein phosphatase 1D (Homo sapiens) (UniProt O15297). Kind of experiment: RapidFire Mass Spectrometry qHTS Assay for Modulators of WT P53-Induced Phosphatase 1 (WIP1) (AID 1347424).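 Also: amount of dephosphorylated VEPPL-S-QETFS peptide product formed by WIP1; series mostly up to about 63 µM.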 In a few lines: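 RapidFire mass spectrometry measured dephosphorylated peptide after 5 min room-temperature reaction of 2 uM VEPPL-pS-QETFS with 10 nM WIP1 (50 mM Tris-HCl pH 7.5, 30 mM MgCl2, 0.1 mM EGTA, BSA), following 1 hr compound preincubation; 1 uM isotope-labelled product standard.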

The target is the same in experiment [3]. In words: Rhodamine-PBP qHTS Assay for Modulators of WT P53-Induced Phosphatase 1 (WIP1) (AID 1347425). The essentials:
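The read-out is the change in Rhodamine-PBP fluorescence (f1 - f0, ex 525/em 598 nm) as Pi is released, read each minute for 11 min. Final reaction: 5 nM WIP1, 10 uM phosphopeptide VEPPL-pS-QETFS, 10 uM Rh-PBP, 50 mM Tris-HCl pH 7.5, 30 mM MgCl2. Compound was preincubated with enzyme for 1 hour at room temperature.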

The nature of experiment [4]: Primary qHTS for inhibitors of La Crosse Virus (LACV) - induced cell death in SH-SY5Y cells (AID 1508616).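 Also: top concentration of the series differs between compounds; higher means more rescue of cells from virus-induced death.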 The essentials:
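Screening measures cell viability in LACV-infected SH-SY5Y cultures. Compound was added before virus (0.01 MOI), and ATP was detected by luminescence 6 days later.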

In experiment [5] the target is Calcium and integrin-binding protein 1 (Homo sapiens) (UniProt Q99828). Kind of experiment: Primary qHTS for Identification of Calcium Integrin Binding Protein 1 (CIB1) Competitor (AID 1508620).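 Also: GST tagged CIB1 binding a fluorescein labelled alphaIIb integrin peptide tracer; top concentration of the series differs between compounds.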 In a few lines: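 CIB1-GST (1 uM final) and compound incubated 15 min at room temperature before adding FITC-alphaIIb peptide tracer (100 nM final). Competition for binding read by fluorescence polarization (ex 480, em 540) after another 15 min at room temperature.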
Chain of Calcium and integrin-binding protein 1 (Homo sapiens) (Q99828 whole entry, looked up): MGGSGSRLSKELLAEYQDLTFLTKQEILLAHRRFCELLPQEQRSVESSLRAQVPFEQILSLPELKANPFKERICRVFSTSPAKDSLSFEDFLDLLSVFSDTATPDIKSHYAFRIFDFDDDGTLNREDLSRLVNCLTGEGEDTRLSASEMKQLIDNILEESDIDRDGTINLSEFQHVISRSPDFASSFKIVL

Chain of Protein phosphatase 1D (Homo sapiens) (O15297 whole entry, looked up): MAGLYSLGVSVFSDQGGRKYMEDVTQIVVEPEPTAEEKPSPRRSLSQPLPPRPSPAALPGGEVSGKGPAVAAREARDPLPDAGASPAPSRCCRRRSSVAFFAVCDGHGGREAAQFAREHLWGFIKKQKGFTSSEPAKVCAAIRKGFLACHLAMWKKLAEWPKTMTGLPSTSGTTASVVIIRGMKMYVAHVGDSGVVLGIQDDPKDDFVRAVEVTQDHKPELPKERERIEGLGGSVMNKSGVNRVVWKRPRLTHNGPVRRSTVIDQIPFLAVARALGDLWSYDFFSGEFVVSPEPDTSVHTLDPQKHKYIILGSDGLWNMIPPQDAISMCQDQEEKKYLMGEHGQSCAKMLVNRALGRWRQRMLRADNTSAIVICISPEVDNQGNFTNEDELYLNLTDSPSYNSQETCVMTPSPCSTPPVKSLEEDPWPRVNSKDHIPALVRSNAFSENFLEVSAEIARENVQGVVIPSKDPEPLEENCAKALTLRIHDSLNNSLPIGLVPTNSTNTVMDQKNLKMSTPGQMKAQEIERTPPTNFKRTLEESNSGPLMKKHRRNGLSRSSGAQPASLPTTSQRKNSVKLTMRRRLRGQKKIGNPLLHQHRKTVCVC

As to `Nc1ccc(C(=O)OCC(O)CO)cc1` (stereo not given), the Potency result in experiment [1], in experiment [2] and in experiment [5] was “inactive” throughout. For the same compound, the compound was classed as inactive in experiment [3] and in experiment [4].
Regarding `Cc1ccc2c(Cl)cc(Cl)c(O)c2n1`, the Potency entry in experiment [1], in experiment [2] and in experiment [5] was “inactive” each time. Besides, the compound was called inactive in experiment [3] and in experiment [4].
On to `C/C(=N/NC(=O)c1ccncc1)C(=O)O`, for which the Potency result in experiment [1], in experiment [2] and in experiment [5] was “inactive” throughout. In addition, the outcome in experiment [3] and in experiment [4] was inactive.
With `CCCCCC(=O)O[C@]1(C(C)=O)CC[C@H]2[C@@H]3CCC4=CC(=O)CC[C@]4(C)[C@H]3CC[C@@]21C`, the Potency entry in experiment [1], in experiment [2] and in experiment [5] was “inactive” throughout. Also, the result in experiment [3] and in experiment [4] was inactive.
`COC(=O)c1cc(S(N)(=O)=O)ccc1OC`: the Potency entry in experiment [1], in experiment [2] and in experiment [5] was “inactive” throughout. Besides, the outcome in experiment [3] and in experiment [4] was inactive.
Regarding `CC(=O)O[C@@H]1CC2C3CCc4cc(OC(=O)c5ccccc5)ccc4C3CCC2(C)[C@H]1OC(C)=O` (stereo not given in full), the Potency result in experiment [1], in experiment [2] and in experiment [5] was “inactive” in each case. The call in experiment [3] and in experiment [4] was inactive.
`CCNC(=O)[C@@H]1CCCN1C(=O)[C@H](CCCN=C(N)N)NC(=O)[C@H](CC(C)C)NC(=O)CNC(=O)[C@H](Cc1ccc(O)cc1)NC(=O)[C@H](CO)NC(=O)[C@H](Cc1c[nH]c2ccccc12)NC(=O)[C@H](Cc1cnc[nH]1)NC(=O)[C@@H]1CCC(=O)N1` ([pGlu]HWSYGLRP-NHEt): the Potency result in experiment [1], in experiment [2] and in experiment [5] was “inactive” in each case. Besides, the compound was called inactive in experiment [3] and in experiment [4].
Regarding `Cc1ccccc1C(=O)N1CC/C(=N\OS(=O)(=O)O)c2ccc(Cl)cc21`, the Potency entry in experiment [1], in experiment [2] and in experiment [5] was “inactive” each time. Besides, the compound was called inactive in experiment [3] and in experiment [4].
For the compound `Nc1ccc(C(=O)N2CC3CC(CN(Cc4ccccc4)C3)C2)cc1`, the Potency entry in experiment [1], in experiment [2] and in experiment [5] was “inactive” each time. Also, the compound was called inactive in experiment [3] and in experiment [4].
Take `Cn1cc(S(C)=O)c(=O)c2ccc(F)cc21` (stereo not given): the Potency entry in experiment [1], in experiment [2] and in experiment [5] was “inactive” throughout. The result in experiment [3] and in experiment [4] was inactive.
Take `COc1cc(OC)nc(O[C@H](C(=O)O)C(OC)(c2ccccc2)c2ccccc2)n1`: the Potency entry in experiment [1], in experiment [2] and in experiment [5] was “inactive” in each case. Also, the compound was classed as inactive in experiment [3] and in experiment [4].
On to `COc1ccc([C@@H]2Sc3ccccc3NC(=O)[C@@H]2O)cc1`, for which the Potency result in experiment [1], in experiment [2] and in experiment [5] was “inactive” throughout. In addition, the compound was classed as inactive in experiment [3] and in experiment [4].
As for `Cc1cc(O)c(C)c(C)c1O`, the Potency result in experiment [1], in experiment [2] and in experiment [5] was “inactive” in each case. The result in experiment [3] and in experiment [4] was inactive.
Consider `CCCCCC[C@@H](CCC)C(=O)O`, for which the Potency entry in experiment [1], in experiment [2] and in experiment [5] was “inactive” in each case. The call in experiment [3] and in experiment [4] was inactive.
For `CN1C(CSCC(F)(F)F)Nc2cc(Cl)c(S(N)(=O)=O)cc2S1(=O)=O` (stereo not given), the Potency result in experiment [1], in experiment [2] and in experiment [5] was “inactive” throughout. For the same compound, the compound was called inactive in experiment [3] and in experiment [4].
Consider `CC(C)CCCC(C)NCCC(C)C` (stereo not given), for which the Potency result in experiment [1], in experiment [2] and in experiment [5] was “inactive” each time. Also, the outcome in experiment [3] and in experiment [4] was inactive.
For `CCOC(=O)C(=O)c1csc(NC=O)n1`, the Potency result in experiment [1], in experiment [2] and in experiment [5] was “inactive” throughout. Moreover, the call in experiment [3] and in experiment [4] was inactive.
`CN(C)CCN1CCN(c2cccc(Cl)c2)C1=O`: the Potency result in experiment [1], in experiment [2] and in experiment [5] was “inactive” each time. Also, the outcome in experiment [3] and in experiment [4] was inactive.
In the case of `Cc1ncc(CO)c(CO)c1O`, the Potency result in experiment [1], in experiment [2] and in experiment [5] was “inactive” in each case. For the same compound, the compound was classed as inactive in experiment [3] and in experiment [4].
Take `CCC(CN)=C(c1ccccc1)c1ccccc1`: the Potency result in experiment [1], in experiment [2] and in experiment [5] was “inactive” in each case. Besides, the compound was classed as inactive in experiment [3] and in experiment [4].
In the case of `Cc1sccc1Br`, the Potency entry in experiment [1], in experiment [2] and in experiment [5] was “inactive” each time. The compound was classed as inactive in experiment [3] and in experiment [4].
On to `O=C(O)CCCC[C@@H]1SC[C@@H]2NC(=O)N[C@@H]21`, for which the Potency result in experiment [1], in experiment [2] and in experiment [5] was “inactive” throughout. The call in experiment [3] and in experiment [4] was inactive.
On to `COc1cc2nc(Cl)nc(N)c2cc1OC`, for which the Potency result in experiment [1], in experiment [2] and in experiment [5] was “inactive” throughout. For the same compound, the compound was classed as inactive in experiment [3] and in experiment [4].
In the case of `CCCc1ncc(C(=O)O)s1`, the Potency entry in experiment [1], in experiment [2] and in experiment [5] was “inactive” each time. The result in experiment [3] and in experiment [4] was inactive.
As for `CO/N=C(/C(=O)N[C@@H]1C(=O)N2C(C(=O)OCOC(=O)C(C)(C)C)=C(C)CS[C@H]12)c1csc(N)n1`, the Potency result in experiment [1], in experiment [2] and in experiment [5] was “inactive” in each case. Also, the outcome in experiment [3] and in experiment [4] was inactive.
Turning to `CCOC(=O)CN1CCCC1=O`, the Potency result in experiment [1], in experiment [2] and in experiment [5] was “inactive” throughout. Besides, the compound was classed as inactive in experiment [3] and in experiment [4].
On to `CC(C)(C)NCC(O)COc1ccccc1OCC1CCCO1` (stereo not given), for which the Potency entry in experiment [1], in experiment [2] and in experiment [5] was “inactive” each time. In addition, the compound was called inactive in experiment [3] and in experiment [4].
On to `Nc1nc(=O)n([C@@H]2O[C@H](CO)[C@@H](O)[C@@H]2F)cc1I`, for which the Potency result in experiment [1], in experiment [2] and in experiment [5] was “inactive” in each case. The compound was classed as inactive in experiment [3] and in experiment [4].
As to `Cc1ccc(C(=O)C(=O)O)cc1C`, the Potency result in experiment [1], in experiment [2] and in experiment [5] was “inactive” throughout. Also, the compound was called inactive in experiment [3] and in experiment [4].
With `COCCOCC(OC)OC`, the Potency entry in experiment [1], in experiment [2] and in experiment [5] was “inactive” throughout. The call in experiment [3] and in experiment [4] was inactive.
As to `Nc1ccc([N+](=O)[O-])c(C(F)(F)F)c1`, the Potency result in experiment [1], in experiment [2] and in experiment [5] was “inactive” in each case. Besides, the outcome in experiment [3] and in experiment [4] was inactive.
Regarding `CC[C@@]1(O)C(=O)OCc2c1cc1n(c2=O)Cc2c-1nc1ccccc1c2/C=N/OC(C)(C)C`, the Potency in experiment [1] was 745 nM (active). The Potency result in experiment [2] and in experiment [5] was “inactive” in each case. For the same compound, the compound was classed as inactive in experiment [3] and in experiment [4].
Turning to `Nc1ncnc2nc[nH]c12`, the Potency entry in experiment [1], in experiment [2] and in experiment [5] was “inactive” each time. For the same compound, the result in experiment [3] and in experiment [4] was inactive.
